# Assay outcomes (PubChem BioAssay)
# In the library only some 0.77% were active in any assay of this set; here they are far more common.
# RecA intein inh – blocks M. tuberculosis RecA intein splicing; P9WHJ3; cell-free RecA intein splicing, fluorescence; inhibition, % (test concentration not listed); 290,000 tested, 0.75% active; AID 2221; in the data active = inhibition above about 30%; inconclusive = no clear call, values can overlap the other calls;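 note: 0% = vehicle wells and 100% = reference inhibitor control wells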
# Target sequence (P9WHJ3 whole entry, looked up): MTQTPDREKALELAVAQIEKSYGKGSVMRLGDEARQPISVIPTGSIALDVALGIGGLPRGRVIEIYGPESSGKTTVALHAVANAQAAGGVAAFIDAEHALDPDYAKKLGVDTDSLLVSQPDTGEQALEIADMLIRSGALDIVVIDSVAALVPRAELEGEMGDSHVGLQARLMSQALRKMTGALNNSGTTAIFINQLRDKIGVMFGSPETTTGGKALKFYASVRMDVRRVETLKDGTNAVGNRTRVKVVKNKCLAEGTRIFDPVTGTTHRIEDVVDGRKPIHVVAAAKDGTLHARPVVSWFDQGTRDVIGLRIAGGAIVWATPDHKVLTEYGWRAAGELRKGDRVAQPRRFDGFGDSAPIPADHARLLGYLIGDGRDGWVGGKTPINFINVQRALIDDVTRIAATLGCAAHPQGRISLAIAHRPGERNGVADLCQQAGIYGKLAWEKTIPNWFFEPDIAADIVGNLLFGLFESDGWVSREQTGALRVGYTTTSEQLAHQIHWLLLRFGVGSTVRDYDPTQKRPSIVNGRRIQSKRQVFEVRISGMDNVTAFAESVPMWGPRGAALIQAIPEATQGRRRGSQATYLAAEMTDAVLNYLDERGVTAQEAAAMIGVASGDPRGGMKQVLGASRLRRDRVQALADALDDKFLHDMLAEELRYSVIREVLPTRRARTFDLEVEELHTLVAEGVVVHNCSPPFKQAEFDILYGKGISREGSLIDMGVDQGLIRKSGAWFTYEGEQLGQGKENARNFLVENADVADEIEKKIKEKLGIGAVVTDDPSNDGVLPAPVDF
# Rv3671c protease – Rv3671c (M. tuberculosis) protease inhibition; P9WHR9; inhibition, % at 5.96 µM; 320,000 tested, 0.048% active; in the data active = inhibition above about 38%;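 note: extracellular domain of Rv3671c used as enzyme; 0% = enzyme with DMSO and 100% = no enzyme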
# Mtb UGM inh – inhibitors of M. tuberculosis UDP-galactopyranose mutase; inhibition, % at 10 µM; 320,000 tested, 0.06% active; P9WIQ1; purified UGM, fluorescence polarization probe displacement; in the data active = inhibition above about 10%, passing the limit was not always enough; inconclusive = no clear call, values can overlap the other calls
# Mtb betalactam – beta-lactam sensitization of Mtb H37Rv; M. tuberculosis H37Rv growth with meropenem, percent inhibition; inhibition, % at 25 µM; 330,000 tested, 0.27% active; AID 434955;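 note: growth measured after seven days incubation then overnight dye step; 0% = bacteria only wells and 100% = bacteria with antibiotic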
# Mtb hypoxia inh – inhibitors of hypoxia-regulated fluorescent reporter in Mycobacterium tuberculosis; M. tuberculosis hypoxia-regulated fluorescent reporter, fluorescence; 300,000 tested, 0.1% active; fluorescence inhibition, % (no concentration beside the values); AID 1159583; in the data active = fluorescence inhibition mostly above about 23%, no sharp cut-off; inactive = mostly below about 17%
# GFP chromophore – counter-screen GFP chromophore formation inhibition; cell-free GFP chromophore formation, fluorescence; shares compounds with RecA intein inh; 2,100 tested, 83% active; EC50, µM
# * hit, by the source's call; ? = inconclusive; nt = no result given. Unless noted, the rule behind the calls is not given here.
SMILES,RecA intein inh,Rv3671c protease,Mtb UGM inh,Mtb betalactam,Mtb hypoxia inh,GFP chromophore
COC(=O)C1=C(c2ccc(F)cc2F)CC2CCC1N2C (configuration not stated),nt,nt,nt,nt,15.9,nt
Cc1cc(C(=O)c2ccc(C(C)(C)C)cc2)c(NC(=O)CCl)s1,67.2*,-18.9,-1.6,99.4,21.5,33.8*
Cc1cc(C(=O)NCC2CCCO2)n(-c2ccccc2)n1 (configuration not stated),0.6,1.6,0.1,?,nt,nt
Cc1ccc(C(c2c(C)[nH][nH]c2=O)c2c(C)[nH][nH]c2=O)cc1,98.2*,-5.6,-0.8,6.8,13.2,0.541*
CCc1cccc(CC)c1NC(=O)/C(C#N)=C/c1ccccc1C(F)(F)F,30.8*,-15.2,0.4,-0.7,21.6,32.3*
C=CCn1c(N)c(C(=O)Nc2cccc(C)c2)c2nc3ccccc3nc21,34.4*,-4.2,-0.9,14.6,8.3,24.2*
Cc1ccc(C2=NN(C(=O)CCl)C(c3cccs3)C2)o1 (configuration not stated),73.9*,-4.8,-4.8,99.6,nt,4.63*
COc1ccc(OCc2cc(C(=O)N3CCCC(OC)C3)no2)c2ccccc12 (configuration not stated),35.2*,1.8,0.0,-0.5,nt,30.4*
Cc1ccc(CN2CCC3C=CCc4cccc(c43)C2)cc1 (configuration not stated),nt,nt,nt,nt,-4.1,nt
O=C(NN=Cc1ccc(Cl)c([N+](=O)[O-])c1)C1CC1,nt,nt,nt,nt,-0.2,nt
O=C(NC1CC1)C1=CC(c2ccc(C(F)(F)F)cc2)CC(OCCCCO)O1 (configuration not stated),nt,nt,nt,nt,15.7,nt
CCOC(=O)c1cnc2ccc(C)cc2c1Sc1ccccc1,62.8*,-15.6,0.0,60.4,nt,37.7*
CC(C)NC(=S)NC(c1ccccc1)(c1ccccc1)c1ccccc1,31.6*,10.9,0.7,12.6,nt,>38
COC(=O)COc1ccc(C(c2c(C)[nH][nH]c2=O)c2c(C)[nH][nH]c2=O)cc1,97.6*,nt,-0.9,5.3,7.2,0.691*
COP(=O)(OC)C(C=O)=NNc1ccc([N+](=O)[O-])cc1,nt,nt,nt,nt,12.8,nt
COc1ccccc1NC(=O)c1nc(S(=O)(=O)Cc2ccccc2)ncc1Cl,3.1,-10.5,-2.2,55.5,nt,nt
CSCCC1C(C#N)=C(N)Oc2n[nH]c(-c3cccs3)c21 (configuration not stated),84.9*,-15.1,3.4,22.8,13.7,9.13*
O=c1[nH][nH]c(-c2ccccc2O)c1C(C[N+](=O)[O-])c1ccccc1 (configuration not stated),6.4,4.5,-0.8,54.9,nt,nt
COc1ccc(OC)c(C(c2c(C)[nH][nH]c2=O)c2c(C)[nH][nH]c2=O)c1,94.8*,-15.5,-0.1,7.7,9.8,0.43*
O=c1[nH]cc(N=Cc2cc(Cl)cc(Cl)c2O)c(=O)[nH]1,76.8*,-17.3,2.4,0.3,3.4,13.4*
CCOc1ccccc1Nc1nnc(C)c(=O)[nH]1,1.4,-4.0,-0.1,-3.3,5.3,nt
C/C(CC(=O)Nc1cc(C)ccn1)=N\NC(=O)c1ccccc1C,50.0*,-7.5,1.3,6.9,nt,33.9*
CCC(C)C(NC(=O)C1CCN(C(=O)C(NS(=O)(=O)c2ccc(C)cc2)C(C)C)CC1)C(=O)O (configuration not stated),nt,nt,nt,nt,9.4,nt
COc1ccc(-c2ccc(C3C4C=CCC[C@@]4(C)C(=O)N3Cc3ccccc3)c(F)c2)cc1OC (some centres not stated),nt,nt,nt,nt,-1.4,nt
O=[N+]([O-])c1ccc(Sc2cccc[n+]2[O-])c2nonc12,44.8*,nt,nt,nt,nt,19.4*
SMILES,RecA intein inh,Rv3671c protease,Mtb UGM inh,Mtb betalactam,Mtb hypoxia inh,GFP chromophore
CCCc1[nH][nH]c(=O)c1C(c1ccc(Cl)cc1)C(C#N)C#N (configuration not stated),69.9*,-8.7,-1.4,5.6,2.3,17.7*
CCOC(=O)c1cnc(N)nc1C(F)(F)F,60.8*,-0.5,3.6,-8.6,-3.0,>38
C=C(C)C(=O)Nc1cccc(C2=NOC3(C2)CC(C(N)=O)N(C(=O)c2ccccc2C(=O)c2ccccc2)C3)c1 (configuration not stated),nt,nt,nt,nt,3.8,nt
CCc1ccc(S(=O)(=O)N=C2C=CC(=O)c3ccccc32)cc1,nt,nt,nt,nt,-3.5,nt
CC1CCN(S(=O)(=O)c2ccc(NC(=O)c3ccncc3)cc2)CC1,0.5,-7.8,-1.8,-2.8,5.0,nt
CCCCCC(O)c1cc2ccccc2c(=O)o1 (configuration not stated),nt,nt,nt,nt,21.6,nt
COc1ccc(NC2=C(NCCO)C(=O)c3ccccc3C2=O)cc1,56.0*,-106.7,1.2,4.5,-4.6,31*
